PLK1 PBD block: blocks phosphopeptide binding to human PLK1 polo-box domain; P53350; Plk1 PBD binding of FITC phosphopeptide, fluorescence polarization; Potency, µM, usual class: inhibitors; 2.8% of 360,000 active; AID 720504; also: series mostly up to about 57 µM; nearly all actives have a fitted effect of over 65% in size
HP1b binding inh: inhibitors of HP1-beta chromodomain binding to methylated histone tails; P83916; AlphaScreen HP1-beta / biotin-H3K9me3 peptide binding; Potency, µM (highest dose often 114 µM), hits mostly inhibitors; 0.56% of 390,000 active; AID 540317; also: nearly all actives have a fitted effect of over 70% in size
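AlphaScreen: HP1-beta (50 nM) preformed 30 min with biotin-H3(1-18)K9me3 peptide (50 nM) in PBS pH 7.4, 0.01% Tween-20. Compound added for 30 min at RT, then streptavidin donor/nickel chelate acceptor beads (10 ug/mL) for 30 min.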
JMJD2A Tudor: blocks the human JMJD2A Tudor domain; O75164; AlphaScreen JMJD2A-Tudor / H3K4me3 peptide binding; Potency, µM (highest dose often 114 µM), actives largely listed as inhibitors; 4.4% of 390,000 active; also: nearly all actives have a fitted effect of over 50% in size
BAZ2B block: BAZ2B (human) inhibition; AID 504333; AlphaScreen BAZ2B-H3K14Ac peptide displacement; Q9UIF8; Potency, µM (top dose mostly 114 µM), most hits filed as inhibitors; 4.4% of 360,000 active; also: nearly all actives have a fitted effect of over 60% in size
Target sequence (Q9UIF8 whole entry, looked up): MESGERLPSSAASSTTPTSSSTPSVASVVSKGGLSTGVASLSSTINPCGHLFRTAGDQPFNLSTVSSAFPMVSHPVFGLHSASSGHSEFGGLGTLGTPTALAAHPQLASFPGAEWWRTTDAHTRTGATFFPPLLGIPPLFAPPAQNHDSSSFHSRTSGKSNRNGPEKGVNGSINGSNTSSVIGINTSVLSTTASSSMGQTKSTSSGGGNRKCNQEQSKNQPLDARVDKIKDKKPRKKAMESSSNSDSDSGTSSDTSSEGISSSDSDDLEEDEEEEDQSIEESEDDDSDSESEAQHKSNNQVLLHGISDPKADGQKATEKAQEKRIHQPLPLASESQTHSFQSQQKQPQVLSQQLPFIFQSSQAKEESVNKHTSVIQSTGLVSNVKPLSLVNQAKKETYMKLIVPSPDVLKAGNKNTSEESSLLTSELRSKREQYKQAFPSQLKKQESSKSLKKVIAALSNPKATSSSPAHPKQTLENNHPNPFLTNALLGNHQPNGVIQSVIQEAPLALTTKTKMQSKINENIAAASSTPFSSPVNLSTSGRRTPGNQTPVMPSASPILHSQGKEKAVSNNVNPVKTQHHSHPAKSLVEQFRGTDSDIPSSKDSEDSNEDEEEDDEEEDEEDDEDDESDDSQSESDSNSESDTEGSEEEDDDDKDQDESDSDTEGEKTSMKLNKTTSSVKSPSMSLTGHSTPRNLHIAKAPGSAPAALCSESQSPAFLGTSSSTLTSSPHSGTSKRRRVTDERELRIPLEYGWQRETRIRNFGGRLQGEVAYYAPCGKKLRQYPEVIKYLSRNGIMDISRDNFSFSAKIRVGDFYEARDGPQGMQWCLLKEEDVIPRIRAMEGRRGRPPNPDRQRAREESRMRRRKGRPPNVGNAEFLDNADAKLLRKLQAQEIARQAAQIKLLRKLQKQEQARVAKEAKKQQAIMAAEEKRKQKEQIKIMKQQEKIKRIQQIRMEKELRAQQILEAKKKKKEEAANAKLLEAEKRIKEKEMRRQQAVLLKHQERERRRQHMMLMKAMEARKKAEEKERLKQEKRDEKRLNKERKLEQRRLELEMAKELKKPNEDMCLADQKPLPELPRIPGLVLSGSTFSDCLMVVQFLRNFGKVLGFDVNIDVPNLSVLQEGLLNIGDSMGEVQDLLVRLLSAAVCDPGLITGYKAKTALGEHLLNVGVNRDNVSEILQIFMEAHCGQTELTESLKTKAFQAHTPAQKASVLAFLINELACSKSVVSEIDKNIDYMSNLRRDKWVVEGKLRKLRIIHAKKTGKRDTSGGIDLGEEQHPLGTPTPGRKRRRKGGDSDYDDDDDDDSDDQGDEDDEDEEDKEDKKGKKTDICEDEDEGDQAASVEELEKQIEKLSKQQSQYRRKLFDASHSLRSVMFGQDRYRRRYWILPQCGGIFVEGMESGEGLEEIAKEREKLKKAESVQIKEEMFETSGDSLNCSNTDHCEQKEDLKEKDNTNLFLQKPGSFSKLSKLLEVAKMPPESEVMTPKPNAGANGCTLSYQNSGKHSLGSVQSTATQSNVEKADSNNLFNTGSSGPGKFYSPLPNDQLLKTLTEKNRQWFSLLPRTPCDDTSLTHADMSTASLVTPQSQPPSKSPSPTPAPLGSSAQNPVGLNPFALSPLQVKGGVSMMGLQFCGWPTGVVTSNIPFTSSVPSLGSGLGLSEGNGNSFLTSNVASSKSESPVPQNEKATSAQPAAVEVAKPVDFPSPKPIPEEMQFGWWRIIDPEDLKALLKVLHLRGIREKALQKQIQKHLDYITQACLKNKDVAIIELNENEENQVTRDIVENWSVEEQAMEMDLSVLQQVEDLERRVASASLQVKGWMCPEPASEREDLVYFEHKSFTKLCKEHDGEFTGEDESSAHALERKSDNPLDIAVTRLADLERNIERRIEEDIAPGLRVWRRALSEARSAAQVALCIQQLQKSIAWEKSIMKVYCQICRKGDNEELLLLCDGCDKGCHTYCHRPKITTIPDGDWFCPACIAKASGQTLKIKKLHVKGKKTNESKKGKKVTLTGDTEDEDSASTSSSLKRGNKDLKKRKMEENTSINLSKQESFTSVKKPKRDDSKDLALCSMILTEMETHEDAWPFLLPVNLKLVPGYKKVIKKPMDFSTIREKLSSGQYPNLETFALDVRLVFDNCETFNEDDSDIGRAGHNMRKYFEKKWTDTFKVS
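Protein-peptide AlphaScreen: BAZ2B 50 nM, b-H3K14Ac 50 nM, 1x PBS pH 7.4 + 0.01% Tween-20. Preincubation 30 min RT; cpd 30 min RT (top 110 uM); beads 20 min RT, light-protected.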
KAT2A inh: blocks human GCN5L2 histone acetyltransferase; Q92830; GCN5L2 HAT assay, ThioGlo1 CoA-SH fluorescence; Potency, µM (doses to about 58.9 µM), actives largely listed as inhibitors; 0.21% of 390,000 active; AID 504327
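qHTS, 1536-well. 20nM enzyme, pH 7.5 HEPES/EDTA/Tween-20 buffer; 15 min compound preinc., RT. Start: 75uM H3(1-25), 70uM AcCoA, 50uM ThioGlo1. Read Ex340/Em540 at t=0 (autofluorescence flag) and t=20 min.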
PI5P4K alpha inh: blocks human PI5P4K alpha kinase activity; PI5P4Kalpha enzyme, ADP-Glo luminescence, 60 min; active compounds read low; 1.2% of 330,000 active; max response, %; P48426; active = max response of -50% or lower; inconclusive = between -30% and -50%; inactive = -30% or higher; also: value at the top dose of about 77 µM
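Controls without substrate or without enzyme flank wells where PI5P4Kalpha converts substrate using 5 microM ATP (final). Incubation lasts 60 minutes at room temperature; ADP formed is read by ADP-Glo luminescence.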
Numbers stand for hits; . = inactive; ? = inconclusive; / = not tested or not shown; [ ] = dose if it differs, or a comment. A selection: hits, their analogues and other compounds. The true share with any hit is near 7%. Unless noted, calls follow the shape of the dose curve; as a rule, active = well fitted curve in the direction sought with a large enough effect; inconclusive = small, poorly fitted or top-dose-only effect, or another doubt; inactive = no such curve, though single readings can be large; an effect the other way counts as inactive or inconclusive.

SMILES | PLK1 PBD block | HP1b binding inh | JMJD2A Tudor | BAZ2B block | KAT2A inh | PI5P4K alpha inh
Cc1cc2nc(CS(=O)(=O)c3ccccc3)cc(=O)n2[nH]1 | . | . | .[11.4 µM] | . | . | .
CN(C)c1ccc(/C=N/NC(=O)c2nonc2N)cc1[N+](=O)[O-] | 27µM | ? | .[11.4 µM] | . | . | .
CCCNC(=O)c1nc(C)n(-c2ccc([N+](=O)[O-])cc2)n1 | 27µM | . | ? | . | . | .
O=S(=O)(c1ccc(Cl)cc1)N1CCN(S(=O)(=O)c2ccc3c(c2)OCCO3)CC1 | / | / | . | / | / | /
O=C(NCCN1CCNCC1)c1ccccc1O | . | . | . | / | / | .
Cc1cccc(N2CCN(S(=O)(=O)c3ccc(-c4ccc(=O)[nH]n4)o3)CC2)c1C | . | . | . | . | . | .
Nc1cccc(-c2c[nH]c3ncc(-c4cccnc4)cc23)c1 | . | . | 17.8µM | / | / | ?
COc1ccccc1C1c2c(ncn(-c3ccccc3)c2=N)Oc2ccc3ccccc3c21 (stereo unspecified) | / | / | 56µM | / | / | /
O=C(O)CC/C(=N\NC(=O)c1ccncc1)c1ccccc1 | . | . | 25µM | . | . | .
Cc1c(N=c2scc(-c3ccccc3)n2CCO)c(=O)n(-c2ccccc2)n1C | . | . | . | . | . | .
C=CCOn1c(=O)c(-c2cccs2)[n+]([O-])c2ccccc21 | 0.84µM | . | . | . | . | /
Cc1cccc(C)c1-n1nnnc1C(c1ccnc2ccccc12)N1CCN(C(=O)OCc2ccccc2)CC1 (stereo unspecified) | . | / | / | / | / | .
COc1cc(-c2cc3n(C)c(C)c(CCC(=O)NCc4ccccc4)c(=O)n3n2)cc(OC)c1OC | / | . | . | . | . | /
CN(C)c1ccc(CNC(=O)c2cnc3sc(N4CCCC4)nn3c2=O)cc1 | / | . | . | . | . | /
Cc1cc(C(=O)Nc2ccon2)ccc1[N+](=O)[O-] | . | . | . | / | / | .
O=C(N1CCN(c2ncccn2)CC1)C12CC3CC(CC(C3)C1)C2 | . | . | . | / | / | .
CC(=O)c1ccc(S(=O)(=O)N2CCn3cccc3C2c2ccccc2F)cc1 (stereo unspecified) | / | . | . | ? | . | /
c1cncc(-c2cccnc2)c1 | . | . | . | 40µM | . | .
CCCCC[C@@H]1C=C(C(=O)O)[C@H](c2ccc(C)cc2)N1S(=O)(=O)c1ccc(C)cc1 | . | . | 89.1µM | / | . | .
CC(=O)/C(=N/Nc1cccc(Cl)c1)N1CCOCC1 | . | . | . | ? | . | .
COC1(C(F)(F)F)NC(=O)N(c2ccc(F)cc2)C1=O (stereo unspecified) | / | . | . | . | . | /
CCOc1ccc(NC2=C(OC)C(=O)c3ccccc3C2=O)cc1 | . | 25µM | 8.9µM | 10µM | . | .
CCN(CC)S(=O)(=O)c1cccc(NC(=O)COC(=O)/C=C/c2cccs2)c1 | . | . | . | . | . | .
O=C(COc1ccc(F)cc1Cl)N(Cc1nnc(-c2ccccc2Cl)o1)C1CC1 | . | . | . | / | / | .
CCc1nnc(NC(=O)Cc2ccc(S(=O)(=O)N3CCCCC3)cc2)s1 | . | . | . | . | . | .
Cc1ccc(-c2csc(=Nc3ccccc3)n2Cc2ccc3c(c2)OCO3)cc1 | / | ? | 56µM | 8.9µM | . | /
O=c1ccnc(Nc2ccc([N+](=O)[O-])cc2)[nH]1 | . | . | . | / | / | .
Cc1cccc(NC2=C/C(=N/S(=O)(=O)c3cccs3)c3ccccc3C2=O)c1 | . | ? | 5.62µM | 2.51µM | . | .
O=C1OC(c2ccccc2)=NC12CC2c1ccc(Cl)cc1 (stereo unspecified) | 1.89µM | . | . | . | . | .
CCN(CC)c1ccc2cc(-c3nc(-c4cccs4)no3)c(=O)oc2c1 | / | . | . | . | . | /

Source: PubChem BioAssay
